An excerpt weighted towards active compounds, which were near 2.8% of everything screened.
SMARCA2 activ – activators of SMARCA2 function | MG213 cells, MMTV-luciferase reporter, dexamethasone, overnight | activation, % at 9.1 µM | AID 652017 | actives 1% (n = 370,000); in the data active = activation above about 7.8%;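 note: 0% = vehicle wells and 100% = reference activator wells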
proKLK7 act – activators of human kallikrein-7 zymogen; activation, % at 7 µM; AID 652039; actives 0.9% (n = 370,000); purified proKLK7, EDANS-DABCYL substrate fluorescence; 100% is mature enzyme control, 0% vehicle; P49862;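 active = activation above the mean of all tested compounds plus 3 SD, computed per campaign excluding outliers beyond control limits, cut at about 13% in these data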
Target sequence (P49862 whole entry, looked up): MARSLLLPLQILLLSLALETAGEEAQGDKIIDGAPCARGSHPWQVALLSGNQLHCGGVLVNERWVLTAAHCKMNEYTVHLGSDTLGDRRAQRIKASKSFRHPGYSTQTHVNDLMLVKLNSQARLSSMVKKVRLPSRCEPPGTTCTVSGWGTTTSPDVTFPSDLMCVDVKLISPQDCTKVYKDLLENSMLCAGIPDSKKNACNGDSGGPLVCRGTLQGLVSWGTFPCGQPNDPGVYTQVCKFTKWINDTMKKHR
MsrA inh – inhibitors of bovine MsrA | inhibition, % at 15.5 µM | actives 0.75% (n = 360,000) | AID 651718 | purified bovine MsrA, absorbance read-out; in the data active = inhibition above about 4.5%;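 note: 0% = vehicle wells with enzyme and 100% = reference inhibitor wells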
bovine MsrA act – activators of bovine methionine sulfoxide reductase A. AID 602163. purified bovine MsrA, absorbance read-out. activation, % at 10.6 µM. actives 0.3% (n = 360,000); in the data active = activation above about 7.5%;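 note: 0% = vehicle and 100% = reference activator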
KLK7 act conf – proKLK7 activation, confirmation. activation, % at 7 µM. purified proKLK7, EDANS-DABCYL substrate fluorescence; scaled: vehicle 0, mature enzyme 100. shares compounds with proKLK7 act. AID 686949. actives 68% (n = 3,200);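 active = activation, as change over the incubation, above the mean of all tested compounds plus 3 SD, cut at about 13% in these data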
EDANS interfere – fluorescence interference counter-screen for KLK7 activators; shares compounds with proKLK7 act; EDANS-DABCYL substrate fluorescence interference, no enzyme, 4 h; solvent 0%, active enzyme control 100%; activation, % at 7 µM; actives 80% (n = 3,200);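 active = activation above the all-compound mean plus 3 SD, ignoring values outside control-based bounds, cut at about 4.8% in these data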;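 note: value is the 4 h activation minus the activation read at time zero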
K7 EDANS ctr – optically interferes with EDANS-DABCYL fluorescence, kallikrein-7 activator counter-screen. EC50, µM. EDANS-DABCYL peptide fluorescence interference, no enzyme. shares compounds with proKLK7 act. actives 20% (n = 250);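 active = compounds that raise the fluorescence signal in this interference counterscreen, with EC50 at or below 10 µM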;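 note: intact quenched peptide substrate alone read at 355 nm excitation and 520 nm emission; signal is fluorescence gain from T0 to T4 after four hours at room temperature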
Starred values were filed as active, the others as inactive; i = inactive; nt = not tested or not shown.

SMILES | SMARCA2 activ | proKLK7 act | MsrA inh | bovine MsrA act | KLK7 act conf | EDANS interfere | others
Cc1ccc(S(=O)(=O)N(C)CC(=O)Nc2ccccc2N2CCCC2)cc1 | -2.1 | -0.6 | 0.2 | -1.3 | nt | nt
N=c1c(C(=O)NCc2ccccc2)cc2c(=O)n3ccccc3nc2n1CCCN1CCOCC1 | -0.8 | 13.4* | 1.5 | -5.2 | 2.1 | 3.3
Cc1c(O)ccc2c3c(c(=O)oc12)CCC(C)C3 (stereo not given) | 0.5 | 39.4* | 1.3 | -2.4 | 63.0* | 83.8*
Cc1cc(=O)oc2c(CN3CCCCC3)c(O)c(Cl)cc12 | -4.2 | 61.4* | 3.4 | -1.5 | 61.3* | 59.5*
CC(C)[C@H](NC(=O)[C@@H](N)Cc1ccccc1)C(=O)N1CCC2CCN(Cc3ccccc3)CC21 (stereo not given in full) | 0.0 | -0.2 | 1.0 | nt | nt | nt
Cc1cc(C)c(Nc2n[nH]c(=S)s2)cc1C | 0.8 | 0.1 | 0.3 | 5.9 | nt | nt
Cc1cccc(NC(=O)c2cnc3sccn3c2=O)c1C | 5.7 | 0.1 | 1.1 | -3.4 | nt | nt
CCOC(=O)N1CCN(C(=O)Nc2ccc3nc(C)c(C)nc3c2)CC1 | 0.5 | 15.8* | 1.3 | -12.5 | 38.5* | 32.9*
COc1ccc(COc2cc(-c3cccc(OC)c3)nc3ccc(NC(C)=O)cc23)cc1 | 2.2 | 17.9* | 1.0 | -2.2 | -3.4 | -4.1
Cc1ccc(C(=O)Nc2cnc3ccccn3c2=O)cc1 | 6.7 | -0.5 | 4.2 | -7.0 | nt | nt
COc1ccc(NC(=O)CN(C)C(=O)Cc2n[nH]c(=O)c3ccccc23)cc1 | -1.8 | 0.8 | -0.9 | -0.9 | nt | nt
COc1ccccc1-c1coc2c(CN3CCOCC3)c(O)ccc2c1=O | 0.1 | 158.8* | 2.2 | -3.1 | 66.3* | 57.8*
CCc1ccc([C@@H]2CC=C(C(=O)O)[C@H](c3ccc(C(C)(C)C)cc3)N2S(=O)(=O)c2ccc(C)cc2)cc1 | -2.3 | 0.1 | 0.1 | 0.5 | nt | nt
CCOc1ccc(-n2c(SCC(=O)Nc3ccc4cn[nH]c4c3)nnc2-c2ccc(C(C)(C)C)cc2)cc1 | -2.8 | 0.1 | nt | nt | nt | nt
COc1ccc(/C=N/Nc2snc(SC)c2C#N)cc1OC | 2.7 | 16.2* | 2.7 | -4.0 | -13.6 | -10.2
COc1cc2c(cc1OC)-c1cc(OCc3cccnc3)nc(=O)n1CC2 | 3.3 | 61.0* | 3.1 | -11.7 | 63.0* | 65.3*
O=C(OCC(=O)N1CCOCC1)c1cncc(Br)c1 | -1.3 | 0.3 | -0.8 | -4.7 | nt | nt
Cn1cccc1CC(=O)NN=C/C=C\c1ccco1 | -5.6 | 0.1 | nt | nt | nt | nt
CN(NC(=O)C(=O)NCc1ccco1)C(=O)NC1CCCCC1 | -2.7 | 0.6 | -0.9 | nt | nt | nt
C[C@H](O)[C@@H]1C(=O)N2CCc3c([nH]c4ccccc34)[C@@H]2C[C@@H]1N(C)C(=O)OCc1ccccc1 | -3.0 | 11.5 | 0.7 | nt | nt | nt
Cc1nonc1C(=O)N/N=C/c1ccncc1 | -1.7 | 0.4 | -0.4 | -3.8 | nt | nt
COc1ccc(C2C(C(=O)N3CCOCC3)=C(C)NC3=C2C(=O)CC(C)(C)C3)c(OC)c1 (stereo not given) | 0.1 | 17.6* | 1.8 | 0.9 | 30.6* | 20.4* | K7 EDANS ctr=>23.2
COc1ccc(/C=C/C(=O)NC2=NCCS2)cc1OC | 4.1 | 15.1* | 1.5 | -9.1 | 48.1* | 46.8*
CNC(=O)COc1ccccc1C(=O)Nc1ccc2c(c1)oc1ccccc12 | -10.6 | 54.7* | 0.7 | -13.5 | -74.5 | -111.4
Cc1cccn2c(=O)c3cc(C(=O)NC4CCCC4)c(=N)n(CC4CCCO4)c3nc12 (stereo not given) | -0.9 | 81.0* | 1.2 | -1.6 | -30.5 | -34.0
SMILES | SMARCA2 activ | proKLK7 act | MsrA inh | bovine MsrA act | KLK7 act conf | EDANS interfere | others
CCc1nc2c(OCCc3cccc(OC)c3)cccn2c1N(C)C(=O)c1cccs1 | -4.9 | -0.4 | 1.3 | -12.0 | nt | nt
COc1cc2c(cc1OC)C1CCN3C(=O)CCC3N1CC2 (stereo not given) | 6.7 | 20.0* | -0.2 | 1.6 | 24.3* | 18.7* | K7 EDANS ctr=i
CSC1=NC=C(C#N)C2=NC(c3c(Cl)cccc3Cl)NN12 (stereo not given) | nt | nt | nt | -7.8 | nt | nt
COc1ccc(C2Nc3ccccc3C(=O)N2NS(=O)(=O)c2ccccc2)cc1 (stereo not given) | -0.2 | 17.2* | -0.2 | -9.1 | 8.6 | 7.7*
Cc1nc2ccc(NC(=O)N3CCCCC3)cc2nc1C | 0.8 | 34.9* | 2.4 | -2.0 | 68.7* | 56.9* | K7 EDANS ctr=>69.5
C[C@H](O)[C@@H]1C(=O)N2CCc3c([nH]c4ccccc34)[C@@H]2C[C@@H]1N(C)C(=O)Nc1cc(Cl)cc(Cl)c1 | -2.5 | 19.0* | 1.4 | -4.5 | 6.4 | 6.1*
COC(=O)c1c(C#N)c(N)nc2c1CCCC2 | -0.7 | 77.9* | 2.1 | -0.4 | 72.1* | 74.7*
Cc1c(CCC(=O)NCCCN2CCCC2=O)c(=O)oc2c(C)c(O)ccc12 | 0.1 | 79.0* | 2.2 | -3.5 | 62.5* | 77.4*
COc1cc(C(O)c2nc(-c3cc4ccccc4o3)cs2)ccc1F (stereo not given) | -6.3 | 1.1 | 0.1 | -0.8 | nt | nt
COc1ccccc1CNC(=O)c1ccc2nc(C)c(N(C)Cc3ccc(NC(C)=O)cc3)n2c1 | 5.0 | 0.8 | 0.0 | -4.1 | nt | nt
O=C(C(=O)N1CCN(S(=O)(=O)c2ccc(C(F)(F)F)cc2)CC1)c1cccc(C(F)(F)F)c1 | -1.2 | 0.0 | -0.6 | nt | nt | nt
Cc1cccc(NC(=O)COc2ccc(Br)cc2)n1 | 1.1 | -0.3 | -1.5 | -12.5 | nt | nt
Cn1c(=O)c2cc(NC(=O)CCc3cccnc3)ccc2n1Cc1ccc(F)cc1 | -1.3 | 12.9* | -0.8 | -1.4 | 7.1 | 14.0*
CCN(CC)Cc1c(O)ccc2c(-c3ccccc3)cc(=O)oc12 | 1.8 | 22.2* | 0.9 | -0.3 | 23.4* | 28.6*
CC(C)N(CCC(=O)c1ccc2ccccc2c1)Cc1ccccc1 | 1.7 | 14.4* | 3.1 | -7.2 | 14.8* | 17.9*
COc1ccc(CNC(=O)c2cc(-c3ccccc3)c(N3CCOCC3)s2)cc1OC | 6.6 | 0.0 | nt | nt | nt | nt
C[C@@H]1C[C@H]2O[C@@H]2/C=C\C=C\C(=O)Cc2cc(O)cc(O)c2C(=O)O1 | -7.1 | 4.3 | nt | nt | nt | nt
COC(=O)C1=CN(C)C=C(C(=O)OC)C1c1ccsc1 | 0.0 | 33.3* | 0.7 | 1.5 | 15.9* | 23.8*
COC(=O)C[C@@H]1CC[C@H]2[C@H](COc3ccc(NC(=O)c4cccc(C(F)(F)F)c4)cc3C(=O)N2C)O1 | 0.1 | 0.6 | nt | nt | nt | nt
CC(C(=O)N1CCc2ccccc2C1)N(c1ccccc1)S(C)(=O)=O (stereo not given) | -3.0 | -0.1 | 1.6 | -0.3 | nt | nt

Screening data deposited in PubChem by The Scripps Research Institute Molecular Screening Center.
